The source made the active and inactive calls. Rule for the calls: active = hit-call score of the fitted dose curve at least 0.9, where 1 is the maximum; inactive = score below 0.9.
read-out: Cyclin Dependent Kinase Inhibitor 1A (CDKN1A), CDKN1A (gene 1026); experiment: LTEA_HepaRG_CDKN1A: Life Technologies and Expression Analysis (LTEA) Assay for Cyclin Dependent Kinase Inhibitor 1A (CDKN1A) using HepaRG (AID 2283450); conditions: mRNA level, 48 h; actives raise or lower the signal
Summary of the method: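 Read-out is CDKN1A mRNA by TaqMan qRT-PCR, normalized to three housekeeping genes and fitted in both directions against the DMSO baseline. Human HepaRG cells were treated 48 h with test chemicals up to 100 uM in half-log steps, 0.5% DMSO.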

| Structure (SMILES) | outcome | AC50 |
| --- | --- | --- |
| CC(C)N(C(=O)SCC(Cl)=C(Cl)Cl)C(C)C | inactive |  |
| CCOP(=S)(Oc1cnc(C(C)(C)C)nc1)OC(C)C (stereo not given) | inactive |  |
| C#CCC1=C(C)C(OC(=O)C2C(C=C(C)C)C2(C)C)CC1=O (stereo not given) | inactive |  |
| CCCSP(=O)(OCC)SCCC | inactive |  |
| C[Si](Cn1cncn1)(c1ccc(F)cc1)c1ccc(F)cc1 |  | 50 µM (active) |
| CNC(=O)ON=C(C)SC | inactive |  |
| CNc1cnn(-c2cccc(C(F)(F)F)c2)c(=O)c1Cl | inactive |  |
| CCCCSP(=O)(SCCCC)SCCCC | inactive |  |
| CCOC(=O)CC(SP(=O)(OC)OC)C(=O)OCC (stereo not given) | inactive |  |
| CCCCOC(=O)[C@@H](C)Oc1ccc(Oc2ccc(C#N)cc2F)cc1 | inactive |  |
| CCCSP(=O)(OCC)Oc1ccc(Br)cc1Cl (stereo not given) | inactive |  |
| CON=C(C(=O)OC)c1ccccc1CON=C(C)c1cccc(C(F)(F)F)c1 | inactive |  |
| CCC(CC)Nc1c([N+](=O)[O-])cc(C)c(C)c1[N+](=O)[O-] | inactive |  |
| CSc1nc(NC(C)C)nc(NC(C)C)n1 | inactive |  |
| CNC(=O)ON=C(SC)C(=O)N(C)C | inactive |  |
| CCNc1nc(Cl)nc(NC(C)(C)C#N)n1 | inactive |  |
| O=c1ccc(=O)[nH][nH]1 | inactive |  |
| S=C1NCCN1 | inactive |  |

| Structure (SMILES) | outcome | AC50 |
| --- | --- | --- |
| CC(COc1ccc(Oc2ccccc2)cc1)Oc1ccccn1 (stereo not given) | inactive |  |
| CCOP(=S)(OCC)OC(Cl)C(Cl)(Cl)Cl (stereo not given) | inactive |  |
| COc1cccc(C(=O)NN(C(=O)c2cc(C)cc(C)c2)C(C)(C)C)c1C | inactive |  |
| CCc1cccc(C)c1N(C(=O)CCl)C(C)COC (stereo not given) | inactive |  |
| CN(C)C(=O)Nc1cccc(C(F)(F)F)c1 | inactive |  |
| CCCCN(CC)c1c([N+](=O)[O-])cc(C(F)(F)F)cc1[N+](=O)[O-] | inactive |  |
| CCOP(=S)(OCC)Oc1ccc([N+](=O)[O-])cc1 | inactive |  |
| C=C(C)[C@H]1Cc2c(ccc3c2O[C@@H]2COc4cc(OC)c(OC)cc4[C@@H]2C3=O)O1 |  | 1.41 µM (active) |
| CCOP(=O)(NC(C)C)Oc1ccc(SC)c(C)c1 (stereo not given) | inactive |  |
| COc1ccc(C(=CC(=O)N2CCOCC2)c2ccc(Cl)cc2)cc1OC | inactive |  |
| CC1(C(=O)Nc2ccc(O)c(Cl)c2Cl)CCCCC1 | inactive |  |
| C[N+]1(C)CCCCC1 | inactive |  |
| CN(C)NC(=O)CCC(=O)O | inactive |  |
| CN(C)[C@@H]1C(=O)C(C(N)=O)=C(O)[C@@]2(O)C(=O)C3=C(O)c4c(O)cccc4[C@@](C)(O)[C@H]3[C@H](O)[C@@H]12 | inactive |  |
| Cc1ccn2nc(S(=O)(=O)Nc3c(F)cccc3F)nc2n1 | inactive |  |
| CCOC(=O)COc1cc(-c2nn(C)c(OC(F)F)c2Cl)c(F)cc1Cl | inactive |  |
| COP(=O)(NC(C)=O)SC (stereo not given) | inactive |  |

read-out: Cyclin D1 (CCND1), CCND1 (gene 595); experiment: LTEA_HepaRG_CCND1: Life Technologies and Expression Analysis (LTEA) Assay for Cyclin D1 (CCND1) using HepaRG (AID 2283451); conditions: mRNA level, 48 h; actives raise or lower the signal;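 for AC50: differentiated human HepaRG liver cells in serum-free induction medium; TaqMan qRT-PCR transcript level normalised to ACTB GAPDH and POLR2A housekeeping genes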
Summary of the method: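 HepaRG plated 48 h, medium switched to serum-free induction medium, chemicals added in duplicate (top 100 uM, half-log steps, 0.5% DMSO) for 48 h, cells lysed, RNA measured by TaqMan qRT-PCR.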

| Structure (SMILES) | outcome | AC50 |
| --- | --- | --- |
| CC(C)N(C(=O)SCC(Cl)=C(Cl)Cl)C(C)C | inactive |  |
| CCOP(=S)(Oc1cnc(C(C)(C)C)nc1)OC(C)C (stereo not given) |  | 50 µM (active) |
| C#CCC1=C(C)C(OC(=O)C2C(C=C(C)C)C2(C)C)CC1=O (stereo not given) | inactive |  |
| CCCSP(=O)(OCC)SCCC | inactive |  |
| C[Si](Cn1cncn1)(c1ccc(F)cc1)c1ccc(F)cc1 |  | 40.3 µM (active) |
| CNC(=O)ON=C(C)SC | inactive |  |
| CNc1cnn(-c2cccc(C(F)(F)F)c2)c(=O)c1Cl | inactive |  |
| CCCCSP(=O)(SCCCC)SCCCC | inactive |  |
| CCOC(=O)CC(SP(=O)(OC)OC)C(=O)OCC (stereo not given) | inactive |  |
| CCCCOC(=O)[C@@H](C)Oc1ccc(Oc2ccc(C#N)cc2F)cc1 | inactive |  |
| CCCSP(=O)(OCC)Oc1ccc(Br)cc1Cl (stereo not given) | inactive |  |
| CON=C(C(=O)OC)c1ccccc1CON=C(C)c1cccc(C(F)(F)F)c1 | inactive |  |
| CCC(CC)Nc1c([N+](=O)[O-])cc(C)c(C)c1[N+](=O)[O-] | inactive |  |
| CSc1nc(NC(C)C)nc(NC(C)C)n1 | inactive |  |
| CNC(=O)ON=C(SC)C(=O)N(C)C | inactive |  |
| CCNc1nc(Cl)nc(NC(C)(C)C#N)n1 | inactive |  |
| O=c1ccc(=O)[nH][nH]1 | inactive |  |
| S=C1NCCN1 | inactive |  |

| Structure (SMILES) | outcome | AC50 |
| --- | --- | --- |
| CC(COc1ccc(Oc2ccccc2)cc1)Oc1ccccn1 (stereo not given) | inactive |  |
| CCOP(=S)(OCC)OC(Cl)C(Cl)(Cl)Cl (stereo not given) | inactive |  |
| COc1cccc(C(=O)NN(C(=O)c2cc(C)cc(C)c2)C(C)(C)C)c1C | inactive |  |
| CCc1cccc(C)c1N(C(=O)CCl)C(C)COC (stereo not given) | inactive |  |
| CN(C)C(=O)Nc1cccc(C(F)(F)F)c1 | inactive |  |
| CCCCN(CC)c1c([N+](=O)[O-])cc(C(F)(F)F)cc1[N+](=O)[O-] | inactive |  |
| CCOP(=S)(OCC)Oc1ccc([N+](=O)[O-])cc1 | inactive |  |
| C=C(C)[C@H]1Cc2c(ccc3c2O[C@@H]2COc4cc(OC)c(OC)cc4[C@@H]2C3=O)O1 |  | 22.8 µM (active) |
| CCOP(=O)(NC(C)C)Oc1ccc(SC)c(C)c1 (stereo not given) | inactive |  |
| COc1ccc(C(=CC(=O)N2CCOCC2)c2ccc(Cl)cc2)cc1OC | inactive |  |
| CC1(C(=O)Nc2ccc(O)c(Cl)c2Cl)CCCCC1 | inactive |  |
| C[N+]1(C)CCCCC1 | inactive |  |
| CN(C)NC(=O)CCC(=O)O | inactive |  |
| CN(C)[C@@H]1C(=O)C(C(N)=O)=C(O)[C@@]2(O)C(=O)C3=C(O)c4c(O)cccc4[C@@](C)(O)[C@H]3[C@H](O)[C@@H]12 | inactive |  |
| Cc1ccn2nc(S(=O)(=O)Nc3c(F)cccc3F)nc2n1 | inactive |  |
| CCOC(=O)COc1cc(-c2nn(C)c(OC(F)F)c2Cl)c(F)cc1Cl | inactive |  |
| COP(=O)(NC(C)=O)SC (stereo not given) | inactive |  |

Reference: PubChem BioAssay (EPA / NIEHS)
